Screens: PubChem, National Center for Advancing Translational Sciences (NCATS)
Pf growth 96h: Primary qHTS for delayed death inhibitors of the malarial parasite plastid, 96 hour incubation; Potency, µM (series often up to 28.7 µM), without a hit: at the top dose activity change, negative = inhibition, usual class: inhibitors; P. falciparum luciferase reporter growth, 96 h; 320,000 compounds, 6.9% hits; active = well fitted inhibition curve with a large enough effect; inconclusive = small, poorly fitted or top-dose-only effect, or another doubt; inactive = no such curve, though single readings can be large or run the other way; note: potency is the fitted concentration of half-maximal effect; % is set by controls: 0 for no effect and ±100 for the full control effect
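Delayed-death screen, second-generation endpoint: infected erythrocytes, 2% hematocrit, 0.05% parasitemia final; 96 hours at 37 C, 5% CO2; luciferase detection reagent; luminescence decrease equals reduced growth.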
NS1 inh: qHTS Assay for Inhibitors of Influenza NS1 Protein Function; AID 2326, 2010; Potency, µM (highest dose often 46.1 µM), without a hit: at the highest dose activity, positive = more growth; 270,000 compounds, 0.4% hits; note: potency is the fitted concentration of half-maximal effect; actives are rising curves; nearly all actives have a fitted effect of over 50% in size
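Recovery from NS1-induced slow growth read by OD600 in budding yeast switched to galactose assay medium (pH 6.0, -URA) at 1:100 dilution. Compound 23 nl per well; the matching strain lacking NS1 serves as control.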
Pf growth 48h: Primary qHTS for delayed death inhibitors of the malarial parasite plastid, 48 hour incubation | P. falciparum luciferase growth in erythrocytes, 48 h | Potency, µM (titrated, usually from 28.7 µM), inactives show top-dose activity change, negative = inhibition, most hits filed as inhibitors | 310,000 compounds, 5.9% hits; active = well fitted inhibition curve with a large enough effect; inconclusive = small, poorly fitted or top-dose-only effect, or another doubt; inactive = no such curve, though single readings can be large or run the other way; note: potency is the fitted concentration of half-maximal effect; % is set by controls: 0 for no effect and ±100 for the full control effect
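Luminescence readout; reporter = integrated firefly luciferase in P. falciparum. RBC culture at 2% hematocrit, 0.1% parasitemia final, 37 C/5% CO2; decreased signal taken as growth inhibition.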
Cycloheximide cs: Cycloheximide Counterscreen for Small Molecule Inhibitors of Shiga Toxin; cell reporter, cycloheximide protein synthesis inhibition counterscreen; max response, %; 300,000 compounds, 12% hits; AID 2314, 2010; in the data active = max response mostly above about 13%, no sharp cut-off; inactive = mostly below about 14%; note: read at 38.3 µM for the half of the compounds with a filed dose; 0% is about no effect
SARS PLpro yeast: qHTS of Yeast-based Assay for SARS-CoV PLP. S. cerevisiae expressing SARS-CoV PLpro, growth rescue. Potency, µM (top dose mostly 32.9 µM), inactives show at the top dose activity, positive = growth rescue, hits mostly activators. 330,000 compounds, 0.19% hits. AID 485353, 2010; note: potency is the fitted concentration of half-maximal effect; 0% is about no effect; nearly all actives have a fitted effect of over 55% in size
Shiga inhibitor: A qHTS for Small Molecule Inhibitors of Shiga Toxin. Vero cells, Shiga toxin protein synthesis inhibition reporter. inhibition, % at 38.7 µM. 290,000 compounds, 9.2% hits. AID 2315, 2010; in the data active = inhibition mostly above about 28%, no sharp cut-off; inactive = mostly below about 43%; note: 0% is about no effect
Starred values were filed as active, the others as inactive; i = inactive; ? = inconclusive; · = no result shown; [ ] = dose if it differs, or a comment. Rows were chosen to be rich in hits. Some 21% of all compounds tested hit in one or more screens of this group. Unless noted, calls come from the whole dose curve.

SMILES | Pf growth 96h | NS1 inh | Pf growth 48h | Cycloheximide cs | SARS PLpro yeast | Shiga inhibitor
CC1CN(CC(O)COc2ccccc2C(C)(C)C)CC(C)O1 (stereo not drawn) | 8.3µM* | 0% | 2.3µM* | 4 | 0% | -13
CCCCCC(=O)N/N=C/c1ccccc1[N+](=O)[O-] | 46% | · | 13% | 19* | 0% | 36
COc1ccc(CCNC2CC(=O)N(CCc3ccccc3)C2=O)cc1OC (stereo not drawn) | 19% | -3% | · | -3 | -13% | -11
CCC(=O)Nc1nc2ccc(NC(C)=O)cc2s1 | 51% | -1% | 129% | 33* | -7% | 47
Cc1c(C)c2c(OCC(=O)NCc3cccnc3)cc3c(c2oc1=O)CCC(C)(C)O3 | ? | 5% | -8% | -1 | -1% | -3
Cc1noc(C)c1COc1ccc(C(=O)Nc2ccccc2)cc1 | -56% | · | ? | 9 | 1% | 23
CCOC(=O)c1sc(=NC(=O)c2ccc(S(=O)(=O)N3CC(C)OC(C)C3)cc2)n(C)c1C (stereo not drawn) | ? | -3% | ? | 0 | -5% | -24
CN1CCN(CCCOc2ccc(-c3ccccc3)cc2)CC1 | -7% | -12% | ? | 27* | -5% | 75*
CCc1cccc2c(C=C(C#N)C#N)cn(CC(=O)N3CCCCCC3)c12 | -15% | 5% | ? | -4 | 6% | -6
c1ccc(-c2cc(-c3nc(-c4ccccn4)no3)c3ccccc3n2)cc1 | · | -14% | · | · | · | ·
C=CCn1c(SCC(=O)Nc2cc(C)on2)nnc1-c1ccccc1F | · | · | · | · | 2% | ·
O=C(CSc1nnc(CNC(=O)c2ccco2)o1)Nc1ccc(Cl)cc1 | 10µM* | 1% | 21% | -4 | -6% | -6
Nc1nc(Nc2ccc(Cl)cc2Cl)nc(C(F)(F)F)n1 | -26% | -1% | 88% | 43* | -3% | 65*
CC(C)[C@H](NC(=O)c1ccccc1)C(=O)OCc1nnc(-c2ccccc2)o1 | 10% | · | 23% | 13 | -2% | 24
CCCC1CCc2[nH]nc(C(=O)NN)c2C1 (stereo not drawn) | 39% | · | 2% | · | -1% | ·
Cc1ccc(C)c(CSc2nc3ccncc3n2CC(=O)Nc2ccc(C)c(C)c2)c1 | -15% | 12% | ? | 9 | 3% | -11
CCOc1ccccc1-n1c(SCC(N)=O)nnc1-c1ccccc1 | · | 7% | -10% | -3 | -7% | -14
CCN1CCN(Cc2ccc(NC(=O)c3ccc(C)c(/C=C/c4cnc(Nc5cc(N6CCNCC6)nc(C)n5)cn4)c3)cc2C(F)(F)F)CC1 | ? | -20% | ? | -7 | -3% | -8
Cc1ccc(CSc2nnc(-c3cccs3)n2C)cc1 | 16% | -42% | 12µM* | 18 | -33% | 31
Cc1ccc(C(=O)N2CCN(c3ccc(NC(=O)c4ccc(Br)o4)cc3)CC2)cc1 | · | 19% | 10µM* | -3 | -7% | -24
O=S(=O)(c1ccccc1)c1ncc(C(F)(F)F)cc1O | 1% | · | 14% | -5 | -2% | -7
O=C1c2ccccc2C(O)(c2ccccc2)N1CCc1ccccc1 (stereo not drawn) | ? | 3% | ? | 1 | -8% | -4
O=S(=O)(NCc1nc2ccccc2[nH]1)c1ccccc1 | 52% | 8% | 32% | 19 | -8% | 31*
Cc1ccccc1N1C(=O)C(Oc2ccc(Cl)cc2)C1CNC(C)(C)C (stereo not drawn) | 47% | -20% | 12µM* | -1 | -5% | -15
CN1CC(c2ccc(Cl)c(Cl)c2)[C@@]2(COc3ccccc3C2=O)[C@@]12C(=O)Nc1ccccc12 (stereo partly drawn) | 2.1µM* | -2% | 3.3µM* | 0 | 2% | -3
Cc1cccc(NC(=O)Nc2cc(C)on2)c1 | -4% | -50% | 52% | 39* | · | 71*
